This passage reports growth results from PubChem BioAssay (NCI).

Holding throughout (assay): NCI-60 one-dose screen, 48 h (100 = growth as untreated, 0 = no growth, -100 = all killed)
Holding throughout (settings): 10 µM unless noted

Experiment [1] relates to HCT-15 colon.
Experiment [2] concerns HT29 colon.
Experiment [3] has as its system SNB-75 CNS.
In experiment [4] the test system is SNB-19 CNS.
Experiment [5] has as its system U251 CNS.
Experiment [6] has as its system PC-3 prostate.
Experiment [7] deals with SK-MEL-5 melanoma.
In experiment [8] the test system is UACC-62 melanoma.
The subject of experiment [9] is LOX IMVI melanoma.
The test system of experiment [10] is SK-MEL-28 melanoma.
In experiment [11] the test system is SK-MEL-2 melanoma.
Experiment [12] relates to EKVX NSCLC.
In experiment [13] the test system is SN12C renal.
The test system of experiment [14] is UO-31 renal.
Experiment [15] deals with TK-10 renal.
For experiment [16], the system named is ACHN renal.
The test system of experiment [17] is CAKI-1 renal.
Experiment [18] relates to A498 renal.
Experiment [19] concerns CCRF-CEM leukemia.
The subject of experiment [20] is MOLT-4 leukemia.

The panel holds about 83,000 compounds, 20% with a hit somewhere; the sample as a whole holds those more often.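 The test compound was applied at a single concentration to cells in 96-well plates for 48 hours, and percent growth was recorded.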 Values without a mark were called inactive. Activity calls are given as the source filed them. How the source made its calls: active means growth percent below 10; inactive means the rest.

For the compound `CCCCN(C)N=Nc1ccc(C(N)=O)cc1`, the growth in [1] is 114%; in experiment [2], 107%; in [3], 97.3%; in experiment [4] it was 105%; in [5], 108%; in [6], 103%. The growth is 108% in [7]; 98.7% in [8]; 107% in [9]; 104% in experiment [10]; 107% in experiment [11]; 96.2% in experiment [12]. The growth in experiment [13] was 96.7%; in experiment [14] it was 57.1%; in experiment [15] it was 111%; in [16], 107%; in experiment [17], 59%; in experiment [18], 89.7%. In addition, the values for the growth in experiment [19] and in experiment [20] were 110% and 87.7%, respectively.
For the compound `COc1c(N2CC3CCCN(C(C)=O)C3C2)c(F)cc2c(=O)c(C(=O)N[C@H]3C(O)[C@@H](O)C(CO)O[C@H]3O)cn(C3CC3)c12` (stereo not given in full), the growth is 98.5% in [1]; 105% in [2]; 100% in experiment [3]; 99.4% in experiment [4]; 102% in experiment [5]; 108% in experiment [6]. The growth in [7] is 101%; in [8], 101%; in [9] it was 87.1%; in experiment [10], 112%; in experiment [11], 111%; in experiment [12], 103%. The growth in experiment [13] was 98.9%; in experiment [14] it was 92.2%; in [15], 105%; in experiment [16] it was 105%; in [17], 101%; in experiment [18] it was 103%. Also, the growth in [19] is 105%; in experiment [20] it was 116%.
As to `COc1ccc(-c2csc(NC(=O)N3CCN(c4cc5c(cc4F)c(=O)c(C(=O)O)cn5C4CC4)CC3)n2)cc1`, the growth in [1] is 14.6%; in [2], 2.34% (active); in experiment [3] it was -2.38% (active); in [4], 20.8%; in experiment [5] it was 6.54% (active); in experiment [6], -0.577% (active). Further, the growth is -39.9% (active) in [7]; -14.2% (active) in experiment [8]; -76.4% (active) in experiment [9]; 33.7% in [10]; -20.4% (active) in experiment [11]; 23.1% in [12]. Moreover, the growth in [13] is 5.86% (active); in experiment [14], 1.86% (active); in experiment [15] it was 25.5%; in [16], 9.82% (active); in experiment [17] it was 29%; in [18], -15% (active). Further, the growth in experiment [19] was 7.96% (active); in experiment [20], 3.03% (active).
Turning to `CC(=O)CC[C@H]1C(=O)N[C@@H](C(C)C)C(=O)N[C@@H](Cc2cc(O)cc(F)c2)C(=O)N2CCC[C@H](N2)C(=O)O[C@H](/C(C)=C/C=C/C(=O)OC(C)(C)C)C/C=C/C=C/[C@H](O)[C@H](C)[C@H]1O`, the growth in experiment [1] is 26.6%; in experiment [2], 29.6%; in experiment [3] it was 54.6%; in experiment [4], 70%; in experiment [5], 43.3%; in [6], 48.6%. For the same compound, the growth in experiment [7] is 51%; in experiment [8], 52.4%; in experiment [9], 48.6%; in [10], 59.4%; in experiment [11] it was 62.3%; in experiment [12] it was 71.3%. For the same compound, the growth in experiment [13] was 53.7%; in experiment [14] it was 56.2%; in experiment [15] it was 62.6%; in experiment [16] it was 62.6%; in experiment [17] it was 57.4%; in experiment [18], 82.3%. The growth is 46.3% in experiment [19] and 49.5% in experiment [20].
In the case of `Cc1ccc(C(=O)NN2C(=O)CSC2c2ccc(Cl)cc2)cn1` (stereo not given), the growth in [1] is 90.1%; in experiment [2], 105%; in experiment [3], 95.8%; in experiment [4], 85.6%; in experiment [5] it was 93.3%; in experiment [6] it was 87.5%. Moreover, the growth was 99.2% in [7]; 93.5% in experiment [8]; 97.4% in experiment [9]; 90.8% in [10]; 102% in experiment [11]; 110% in [12]. In addition, the growth in experiment [13] was 91.4%; in [14], 21.8%; in experiment [15], 128%; in experiment [16], 96.5%; in [17], 80.7%; in experiment [18], 164%. The growth in experiment [19] is 117%; in experiment [20], 82.2%.
As for `COc1ccc2c(c1OC)C(=O)O[C@H]2[C@H]1c2c(cc3c(c2OC)OCO3)CCN1C`, the growth in experiment [1] was 95.6%; in [2], 104%; in [3], 88.5%; in [4], 103%; in [5], 97.2%; in experiment [6], 90.1%. For the same compound, the growth is 96.2% in experiment [7]; 109% in [8]; 90.2% in [9]; 100% in experiment [10]; 106% in experiment [11]; 95.4% in experiment [12]. In addition, the growth in [13] was 100%; in [14] it was 85.9%; in experiment [15], 122%; in experiment [16] it was 95.8%; in experiment [17] it was 80.3%; in [18], 93.1%. Moreover, the growth in [19] was 101%; in [20], 116%.
